In PubChem BioAssay (NCI):
The panel holds about 83,000 compounds, 20% with a hit somewhere; the sample as a whole holds those more often.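 Step 1: grow cells in 96-well plates. Step 2: add test compound at a single concentration. Step 3: incubate 48 h. Step 4: record percent growth.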 A number with no mark means an inactive call. Activity calls are given as the source filed them. Rule for the calls: active = growth percent below 10; inactive = the rest.

Columns and labels:
Test in all cases: NCI-60 one-dose screen, 48 h (100 = growth as untreated, 0 = no growth, -100 = all killed)
Settings in all cases: 10 µM unless noted
[1] = system: SN12C renal
[2] = system: UO-31 renal
[3] = system: TK-10 renal
[4] = system: ACHN renal
[5] = system: CAKI-1 renal
[6] = system: A498 renal
[7] = system: CCRF-CEM leukemia
[8] = system: MOLT-4 leukemia
[9] = system: SR leukemia

Row | Structure (SMILES) | growth [1] | growth [2] | growth [3] | growth [4] | growth [5] | growth [6] | growth [7] | growth [8] | growth [9]
1 | c1ccc(CNc2nc(Nc3ccccc3)nc3ccccc23)cc1 | 71.3% | 80.7% | 19.3% | 33.7% | 40.4% | 37.4% | 69.5% | 80.3% | 20%
2 | COc1cc(CNC(=O)c2ccsc2Nc2ccnc(C(F)(F)F)c2)ccc1O | 94.6% | 82.7% | 99.8% | 98.2% | 95.7% | 93% | 83.7% | 85.4% | –
3 | COc1cc(C(C)n2cc(-c3ccccc3)nn2)ccc1OC1CCCC1 (configuration not stated) | 75.2% | 50.9% | 71.8% | 53.4% | 49.6% | 55.6% | 53.5% | 48.6% | –
4 | COc1cc(NC(=O)CCSc2nc3ccccc3c(=O)n2Cc2ccccc2)cc(OC)c1OC | 82.9% | 45.7% | 108% | 78.5% | 72.5% | 64.6% | 74.5% | 69.3% | –
5 | COc1ccc(/C=C2\N=C(c3ccccc3)N(c3ccc(-c4nc5ccc(C)cc5s4)cc3)C2=O)cc1 | 64.3% | 34.2% | 104% | 80.7% | 61.9% | 93.6% | 61.9% | 45.9% | 80.2%
6 | CCOC(=O)c1ccc2[nH]c(-c3ccccc3)cc(=O)c2c1 | 98.2% | 97.1% | 112% | 97.5% | 98.5% | 94.4% | 89.7% | 94% | 96%
7 | CC1(C)CC2(C)OC2C2(C1)N=NC(=Nc1ccccc1)O2 (configuration not stated) | 61.9% | 20.8% | 13.6% | 21.2% | 57.4% | 125% | 10.7% | 19.9% | 11.3%
8 | CCn1c(-c2nonc2Nc2ccc(OC)cc2)nc2ccccc21 | 109% | 90.1% | 101% | 108% | 102% | 78.8% | 105% | 116% | 110%
9 | CCOc1cccc(/C=N/NC(=O)C(=O)Nc2cccc(C(F)(F)F)c2)c1O | 30.6% | 9.54% (active) | 46.1% | 16.6% | 9.87% (active) | 55.9% | 14.1% | 19.1% | 15.9%
10 | CCOC(=O)c1cc2c(n1Cc1cc(OC)c(OC)c(OC)c1)-c1oncc1CCC2 | 32.1% | 38.3% | 85.2% | 33.8% | 43.7% | -22.9% (active) | 5.78% (active) | 7.85% (active) | 2.12% (active)
11 | COc1ccc(C2c3ccc4ccccc4c3Oc3ncn(CCCn4ccnc4)c(=N)c32)cc1OC (configuration not stated) | 61% | 38% | 52.6% | 67.4% | 60.7% | 40.3% | 42.1% | 61.9% | 26.9%
12 | O=c1[nH]nnc2c1ncn2C1OC(CO)C(O)C1O (configuration not stated) | 97.7% | 36% | 39.8% | 30.2% | 25.2% | 86.7% | 27.5% | 26.3% | 37.7%
13 | Nc1nc(Nc2cccc(F)c2)nc2ccccc12 | 34.2% | 23.7% | 29.9% | 44.8% | 38.3% | 43.9% | 26.2% | 39.5% | 13.2%
14 | CCCCc1ccc(NS(=O)(=O)c2cc3c4c(c2)CCN4C(=O)CC3)cc1 | 9.46% (active) | 5.85% (active) | 33.8% | 15.5% | 9.87% (active) | -27.7% (active) | 5.87% (active) | 1.64% (active) | 3.07% (active)
15 | Cn1c(=O)n(C)c2cc(CNCCNc3ccnc4cc(Cl)ccc34)ccc21 | 63.3% | 36.9% | 62.3% | 4.21% (active) | 66.2% | 72.3% | 58.5% | 61.1% | 3.33% (active)
16 | CCOc1cccc(/C=N\Nc2nc(=O)cc(C(=O)OC)s2)c1O | 59.1% | 49.7% | 107% | 68.8% | 65.9% | 87.2% | 38.4% | 53.6% | 50.7%
17 | COc1ccc(-c2cn3c(C(=O)Nc4ccccc4Cl)c(-c4ccccc4)c4c3n2CCCC4)cc1 | 82.7% | 62.8% | 72.2% | 80.9% | 81.6% | 74.9% | 66% | 69.8% | 62.8%
18 | COc1ccc(OC)c(N(CCN2C(=O)c3ccccc3C2=O)C(=O)CCl)c1 | 90.5% | -92.1% (active) | 110% | 78.8% | 29.9% | 72.4% | -57.4% (active) | 54.6% | -48.6% (active)
19 | COC(=O)C1=C(C)NC(C)=C(C(=O)OC)C(N2C(=O)CCC2=O)C1 (configuration not stated) | 88.7% | 81.9% | 123% | 99% | 92.6% | 109% | 35.3% | 78.1% | 37.3%
20 | CC(=O)Nc1nc2c(s1)CCc1c-2cn(S(=O)(=O)c2ccccc2)c1-c1ccccc1 | 76.8% | 41.2% | 85.9% | 69.1% | 56.9% | 88.1% | 43.1% | 48.2% | 28.1%
21 | Nc1ncnc(N)c1NC(=O)c1ccc(OCc2ccccc2)cc1 | 98.9% | 88.1% | 99.3% | 99.9% | 99.3% | 98% | 98.5% | 96.8% | 94%
22 | COc1ccc(Cn2c(Br)c3c(c2-c2cc(OC)c(OC)c(OC)c2)CCc2sc(NC(=O)c4ccc(OC)cc4)nc2-3)cc1 | 85% | 47.4% | 110% | 97.5% | 78% | 86.7% | 79% | 75.7% | 76.2%
23 | COc1ccc(CCN2CCC(CN(C)Cc3cnn(-c4ccccc4)c3)CC2)cc1 | 23.7% | 12.7% | 45.5% | 21.3% | 15.7% | 42.9% | 0.563% (active) | 3.15% (active) | 5.6% (active)
24 | COc1ccc(Cn2c(Br)c3c(c2Br)-c2nc(N)sc2CC3)cc1 | 41.2% | 52.4% | 71.1% | 55.2% | 39% | 11.6% | 4.26% (active) | 4.01% (active) | 4.13% (active)
25 | COc1cc(-c2c3c(cn2S(=O)(=O)c2ccccc2)-c2nc(N)sc2CC3)cc(OC)c1OC | 54.1% | 30.5% | 53.4% | 49.9% | 34.2% | 21.1% | 7.05% (active) | 23.5% | 9.55% (active)
26 | COc1ccc(-c2nsc3c2NC(=O)CC3c2ccsc2)cc1 (configuration not stated) | 41.9% | 45% | 53.2% | 41.9% | 27.6% | 0.156% (active) | -7.06% (active) | 17.5% | 19.2%
27 | CCCCCCn1c(=N)n(CC(O)COc2cccc(C)c2)c2ccccc21 (configuration not stated) | 28.6% | -96.1% (active) | -86.4% (active) | -52.9% (active) | -21.6% (active) | -13% (active) | 1.25% (active) | -3.39% (active) | -28.5% (active)
28 | COc1ccccc1N1CCN(C(CNS(=O)(=O)c2ccc(Cl)cc2)c2cccnc2)CC1 (configuration not stated) | 90.8% | 111% | 111% | 103% | 104% | 56.7% | 55.5% | 46.7% | 49.5%
29 | CC(C)(C)c1ccc(C2CC(=O)C3=C(C2)Nc2ccccc2N(C(=O)c2ccccc2Cl)C3c2ccc(F)cc2)cc1 (configuration not stated) | 3.86% (active) | 23.7% | 58.9% | 19.9% | 2.95% (active) | 35.5% | 15.7% | 6.7% (active) | 9.77% (active)
30 | Oc1ccc(-c2nc(-c3ccc4oc5ccc(-c6[nH]c(-c7ccc(O)cc7)nc6-c6ccccc6)cc5c4c3)c(-c3ccccc3)[nH]2)cc1 | 39.3% | 39.2% | 80.3% | 73.5% | 69.5% | 77.5% | 43.9% | 57.1% | 43.1%
